Records with an inconclusive call do not appear. Values without a mark were called inactive. Calls follow the shape of the dose curve; as a rule, active = well fitted activation curve with a large enough effect in the repeat runs; inconclusive = weak or mixed curves; inactive = flat fitted curve, though single readings scatter.
% is scaled to controls: 0 for no effect and ±100 for the full control effect.

The nature of the experiment: A CellTox Green Cytotoxicity Assay to monitor cytotoxicity in HEK293 cells - 16 hour (AID 1224888). Also: nearly all actives have a fitted effect of over 35% in size. To be noted: CellTox Green fluorescence; series mostly up to 76.8 µM; activity change: at the top concentration. The text has this: National Center for Advancing Translational Sciences [NCATS]
NIH Chemical Genomics Center [NCGC]
U.S. Environmental Protection Agency [EPA]
National Institutes of Environmental Health Sciences [NIEHS]
National Toxicology Program [NTP]
Cell-based models are critical for drug discovery. Determining the natural cytotoxic effects resulting from test compounds is an essential research activity. A CellTox Green Cytotoxicity Assay to monitor cytotoxicity in real time of continues cell culture during 40 hours of the compound treatment was used to screen Tox21 10K library compounds in Hek293 cells. CellTox Green Cytotoxicity Assay is a nonlytic, homogeneous, biofluorescent method to measure cytotoxicity in cell culture after experimental manipulation. The assay system uses a proprietary asymmetric cyanine dye that is excluded from viable cells but preferentially stains the dead cell's DNA. […] Viable cells produce no appreciable increases in fluorescence. Therefore, the fluorescence signal produced by the binding interaction with dead cell DNA is proportional to cytotoxicity.
The mixture of Hek293 cell suspension and reagents were dispensed at 600cells/6 ul/well in 1536-well tissue culture treated black solid bottom plates using a Multidrop dispenser. After the assay plates were incubated at a 37 C/5% CO2 incubator for 5 hours, 23 nL of compounds dissolved in DMSO, positive and negative controls was transferred to the assay plate by a pintool work station. The plates were incubated at 37 C for 40 hours. The fluorescence intensity were measured at 0h, 8h, 16h, 24h, 32h and 40h time points using ViewLux plate reader during compound treatment.
On to `Oc1ccc(Oc2ccccc2)cc1`, for which the “activity change” value was 21.5%.

For the molecule `CCCCCCCCC(=O)OCC(C)OC(=O)CCCCCCCC` (stereo not given), the “activity change” value is -0.366%.

Consider `O=c1c2ccccc2oc2ccccc12`, for which the “activity change” value is -2.55%.

As for `C/C=C1\[C@H]2C=C(C)C[C@]1(N)c1ccc(=O)[nH]c1C2`, the “activity change” value is 0.5% [at 35.3 µM, active compounds read high].

With `CC(C)Cc1nccs1`, the “activity change” value was -7.6%.

In the case of `O=C(O)c1cc(C(=O)O)cc([N+](=O)[O-])c1`, the “activity change” value was -1.5%.

With `CC(=O)Nc1ccccc1O`, the “activity change” value is 13.6%.

As to `CCCCCCCCCCCCCCCCCCCl`, the activity change is 11.7% [at 6.97 µM, active compounds read high].

For the molecule `CC/C=C\CCO`, the “activity change” value is -0.333%.

`CC(C)(C)c1cc(C=O)cc(C(C)(C)C)c1O`: the “activity change” value is -8.55% [at 35.3 µM, active compounds read high].

Consider `COc1ccc(C(=O)Nc2ccccc2)cc1[N+](=O)[O-]`, for which the “activity change” value was 25.5%.

On to `O=C1C=CCCC1`, for which the “activity change” value was -3.24%.

As to `CC(=O)c1cccnc1`, the “activity change” value was -2.39%.

Turning to `CC(=O)OCC(=O)[C@@]1(O)CC[C@H]2[C@@H]3CCC4=CC(=O)C=C[C@]4(C)[C@@]3(F)[C@@H](O)C[C@@]21C`, the “activity change” value is 14% [at 35.3 µM, active compounds read high].

Consider `N#CCCCC(C#N)CCC#N` (stereo not given), for which the “activity change” value is 2.81%.

As for `CCOc1ccc(NC(C)=O)cc1N`, the “activity change” value is 0.18%.

Consider `CC(C)=CCC[C@H](C)CCO`, for which the “activity change” value was 3.71%.

With `CC(C)C[C@H](NC(=O)[C@H](Cc1ccccc1)NC(=O)c1cnccn1)B(O)O`, the “activity change” value was 20.5% [at 35.3 µM, active compounds read high].

Regarding `Clc1nc2ccccc2nc1Cl`, the “activity change” value was 2.8%.

As for `O=C(Nc1ccc2c(c1)Cc1ccccc1-2)C(F)(F)F`, the “activity change” value is 1.89%.

For `NCCOCCOCCN`, the “activity change” value is 1.21%.

In the case of `CS(C)=O`, the “activity change” value was 5.21%.

For `FC(F)(Cl)C(F)(Cl)Cl`, the “activity change” value was 1.6%.

Turning to `O=C(c1ccco1)N1CCNCC1`, the “activity change” value is 5.66% [at 35.3 µM, active compounds read high].

In the case of `O=P(c1ccccc1)(c1ccccc1)c1ccccc1`, the “activity change” value is 17.6%.

Take `O=C1c2ccccc2C(=O)C1c1ccc2cc(S(=O)(=O)O)cc(S(=O)(=O)O)c2n1`: the “activity change” value was -2.53%.

Regarding `OCCCO`, the “activity change” value is -2.42%.

Regarding `C[C@@H](O)[C@H]1C(=O)N2C(C(=O)O)=C(S[C@@H]3CN[C@H](CNS(N)(=O)=O)C3)[C@H](C)[C@H]12`, the “activity change” value is -7.32% [at 35.3 µM, active compounds read high].

Regarding `CC(C)(C)N`, the “activity change” value was -0.249%.

In the case of `SCCOCCOCCS`, the “activity change” value was -19.1%.

Take `O=C(O)c1c2ccccc2cc2ccccc12`: the “activity change” value is 0.0342%.

Turning to `CC/C=C/CCO`, the “activity change” value is 0.143%.

With `CC(COc1ccccc1)NC(C)C(O)c1ccc(O)cc1` (stereo not given), the “activity change” value was -0.851% [at 35.3 µM, active compounds read high].

With `Cc1cc(C)c(C)c(O)c1`, the “activity change” value is -4.93%.

As to `CCc1ccc(C(=O)C(C)CN2CCCCC2)cc1` (stereo not given), the “activity change” value was 0.696% [at 35.3 µM, active compounds read high].

Regarding `NC(=O)c1cc[n+](CC2=C(C(=O)[O-])N3C(=O)[C@@H](NC(=O)Cc4cccs4)[C@H]3SC2)cc1`, the “activity change” value was -1.78% [at 35.3 µM, active compounds read high].

For `COc1ccnc2c1CCCCC2S(=O)c1nc2ccccc2[nH]1` (stereo not given), the “activity change” value is -1.53% [at 35.3 µM, active compounds read high].

In the case of `Cc1ccc(NC(=O)c2ccc(CN3CCN(C)CC3)cc2)cc1Nc1nccc(-c2cccnc2)n1`, the “activity change” value is -0.726% [at 35.3 µM, active compounds read high].

For the molecule `CC1(C)CC(=O)CC(C)(C)N1`, the “activity change” value was -8.16%.

For the molecule `CCC(C(=O)O)c1ccc(N2Cc3ccccc3C2=O)cc1` (stereo not given), the “activity change” value was -1.71% [at 35.3 µM, active compounds read high].

Values taken from PubChem BioAssay (Tox21).
